We go through 6 compounds from PubChem BioAssay.

Several values for one entry are separate records, joined by “and”; a condition that tells them apart may be missing. Equal entries are not always repeated. Activity calls are given as the source filed them.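 The calls were made as follows, unless noted: active = thallium flux through the channel raised or lowered by more than 3 SD from vehicle-only wells, actives on both sides; inactive = the rest.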

Experiment [1] can be described thus: P. berghei load reduction in hepatocytes – cell-based, HepG2, luciferase luminescence, HepG2 viability, primary screen (AID 624349; in the data active = parasite load remaining mostly below about 12%, no sharp cut-off; inactive = mostly above about 10%;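 also: 100% = mean of DMSO negative control wells on the same plate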). Conditions: P. berghei liver stage in HepG2, luciferase luminescence, concentration not given here; parasite load remaining: stronger effect = lower value; viability: measured here: HepG2 viability without parasites.
Experiment [2] is described as follows: signal quenchers or enhancers, Cy5 substrate/SSB – biochemical, NIH Clinical Collection, E. coli SSB, artefact control for HCV NS3 helicase inhibitor project (AID 743268; call rule not given here). Conditions: Cy5-oligo bound E. coli SSB, fluorescence interference.
In experiment [3] the test system is Hepatitis C virus NS3 helicase. Put plainly: blockers of NS3h binding to DNA – biochemical, fluorescence polarization, NIH Clinical Collection, primary screen (AID 743270; call rule not given here). The note with it: NS3 helicase binding to Cy5-dT15 DNA, stronger effect = higher value, concentration not given here.
Experiment [4] has as its target Single-stranded DNA-binding protein (Escherichia coli (strain K12)) (UniProt P0AGE0). Put plainly: SSB-ssDNA binding inhibitors – biochemical, fluorescence polarization, NIH Clinical Collection, counter-screen for HCV NS3 helicase inhibitor project (AID 743271; in the data active = inhibition above about 28%). Conditions: E. coli SSB-DNA binding, stronger effect = higher value, concentration not given here. (In general: Fluorescence polarisation rises when a labelled molecule tumbles more slowly, as on binding a larger partner.)

A short description of experiment [5]: compounds distorting NS3 helicase fluorescence signal – biochemical, NIH Clinical Collection, artefact control for HCV NS3 helicase inhibitor project (AID 743272; call rule not given here;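 also: HCV NS3 helicase with a Cy5 labelled single stranded DNA probe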). Conditions: fluorescence interference counterscreen, HCV NS3 helicase assay; stronger effect = lower value.
A short description of experiment [6]: viability loss with induced miR-34 in A549 – imaging, A549 dox-inducible miR-34, nuclei and caspase counts, primary screen (AID 1347080;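 active = compounds whose cell count with miR-34 switched on is under 0.7 times the count with it off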). The note with it: A549 miR-34 inducible, Hoechst nuclei count, 48 h.
A short description of experiment [7]: galactose survival enhancers in mitochondrial complex I cybrids – cell-based, galactose medium, ATP luminescence, primary screen (AID 1645843;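 active = z-score of at least 1.8 in each of two replicates, scored against plate mean and spread of sample wells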;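 also: positive z means more ATP and so rescue of galactose-driven cybrid death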). Conditions: complex I mutant cybrid cells, 72 h, stronger effect = higher value.
The subject of a further experiment is F380Y. Put plainly: BK channel mutant inhibitors and activators – cell-based, U2OS BacMam, thallium flux, beta subunits, selectivity assay, profiling panel (AID 1259406).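 Also: initial slope of Thallos dye fluorescence rise after thallium is added; log ratio against the mean of 0.3% DMSO vehicle wells on the same plate.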 The note with it: U2OS BacMam BK variants, at 30 µM.
For the next experiment, the system named is F380Y/beta1. The description is as above. The note with it: U2OS BacMam BK variants, at 30 µM.
In the next experiment the test system is F380Y/beta2Delta. The experiment is described as above. The note with it: U2OS BacMam BK variants, at 30 µM.
In a further experiment the test system is F380Y/beta4. The description is as above. The note with it: U2OS BacMam BK variants, at 30 µM.
Experiment [8] has as its target Calcium-activated potassium channel subunit alpha-1 (Homo sapiens) + Leucine-rich repeat-containing protein 26 (Homo sapiens) (UniProt Q12791+Q2I0M4). The experiment is described as above. Conditions: U2OS BacMam BK variants, F380Y/Slo1WT/gamma1, at 30 µM.
Another experiment has as its system R275C. The experiment is described as above. The note with it: U2OS BacMam BK variants, at 30 µM.
In the next experiment the test system is R275C/beta1. The experiment is described as above. The note with it: U2OS BacMam BK variants, at 30 µM.
Another experiment relates to R275C/beta2Delta. Described as above. The note with it: U2OS BacMam BK variants, at 30 µM.
In a further experiment the test system is R275C/beta4. Described as above. Conditions: U2OS BacMam BK variants, at 30 µM.
Another experiment concerns R275C/Slo1WT/beta2. Described as above. The note with it: U2OS BacMam BK variants, at 30 µM.
The nature of experiment [9]: MELAS cybrid and Rieske KO viability enhancers – cell-based, MELAS cybrids, Rieske KO mouse fibroblasts, CellTiter-Glo, primary screen (AID 1508586;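 active = mean z-score across replicates of 1.96 or higher in either the MELAS or the Rieske mutant cell line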;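 also: z relative to plate mean and SD of compound and empty wells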). Conditions: low glucose. On the technique in general: In ATP-based viability assays light output follows the ATP content of the culture.
For experiment [10], the system named is Neuropilin-2 / VEGF-C interaction (human). The experiment is described as follows: small molecules blocking Neuropilin-2/VEGF-C interaction – biochemical, microplate binding format, z-score (AID 743281; call rule not given here). Conditions: microplate NRP2/VEGF-C binding assay; stronger effect = lower value.
Experiment [11] is described as follows: modulation of C. elegans fzo-1 (AID 1259413; call rule not given here;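 also: fzo-1 mutant C. elegans worms in liquid wells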). Conditions: C. elegans fzo-1 modulator screen, mean read-out; stronger effect = higher value.
The mark [12] stands for this setting: stronger effect = lower value, cell number ratio, induced over uninduced.
[13] abbreviates: measured here: relative caspase fold change +Dox/-Dox.
Setting [14] is: measured here: total cells with miR-34 induction, stronger effect = lower value.
Where [15] appears, read: measured here: total cells without miR-34 induction.
The mark [16] stands for this setting: MELAS cybrid survival, CellTiter-Glo 48 h, stronger effect = higher value.
[17] abbreviates: Rieske KO mouse fibroblast survival, CellTiter-Glo 72 h.

As a reminder, the viability is a read-out of living cells in per cent, often relative to untreated cells. One may read the inhibition as the relative decrease from the control value, in per cent.

Sequence of Calcium-activated potassium channel subunit alpha-1 (Homo sapiens) + Leucine-rich repeat-containing protein 26 (Homo sapiens) (Q2I0M4 whole entry, looked up, one chain of several): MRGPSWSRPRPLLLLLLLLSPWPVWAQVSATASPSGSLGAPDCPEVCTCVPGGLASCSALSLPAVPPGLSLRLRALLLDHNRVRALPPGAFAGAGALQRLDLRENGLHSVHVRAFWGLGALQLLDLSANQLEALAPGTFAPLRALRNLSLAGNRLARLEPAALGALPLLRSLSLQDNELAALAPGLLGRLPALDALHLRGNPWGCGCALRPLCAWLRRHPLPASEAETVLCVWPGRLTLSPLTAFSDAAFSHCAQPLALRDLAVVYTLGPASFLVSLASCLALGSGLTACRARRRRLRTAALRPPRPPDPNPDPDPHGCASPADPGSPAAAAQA

On to `CC(=CCC1=C(C)C(=O)c2ccccc2C1=O)CCCC(C)CCCC(C)CCCC(C)C` (stereo not given), for which, in experiment [1], the parasite load remaining is 49.5% (inactive). Further, the viability in [1] is 97.8%. For the same compound, the values for the fluorescence ratio in [2] and in experiment [5] were 1.04 (inactive) and 0.97 (inactive), respectively. Besides, the inhibition in [3] was -1.36% (inactive); in experiment [4], 3.34% (inactive). The fold change is 1.25 (inactive) in [6] (setting [12]) and 2.78 in experiment [6] (setting [13]). The cell count in experiment [6] (setting [14]) came to 7560; in experiment [6] (setting [15]), 6060. For the same compound, the z-score in experiment [7] was -1.38 (inactive). Further, the log fold change Tl+ flux with F380Y is -0.0115 (inactive); in the experiment on F380Y/beta1, 0.045 (inactive); in the experiment on F380Y/beta2Delta, 0.0296 (inactive); in the experiment on F380Y/beta4 it was 0.0448 (inactive); in experiment [8], 0.0507 (inactive); in the experiment on R275C, 0.0242 (inactive). Also, the log fold change Tl+ flux in the experiment with R275C/beta1 was 0.0513 (inactive); in the experiment on R275C/beta2Delta, 0.0188 (inactive); with R275C/beta4, 0.0575 (inactive); in the experiment with R275C/Slo1WT/beta2, -0.0288 (inactive).

Consider `O=c1[nH]c(=O)n(C2CC(O)C(CO)O2)cc1F` (stereo not given), for which, in experiment [1], the parasite load remaining was 68.3% (inactive). Besides, in experiment [1], the viability was found to be 115%. Moreover, the fluorescence ratio was 1.03 (inactive) in experiment [2] and 1.04 (inactive) in [5]. Further, the inhibition is -1.36% (inactive) in experiment [3] and 1.81% (inactive) in experiment [4]. Besides, the fold change is 1.17 (inactive) and 1.12 (inactive) in experiment [6] (setting [12]); 3.66 and 0.771 in [6] (setting [13]). The cell count in experiment [6] (setting [14]) is 2970 and 2380; in experiment [6] (setting [15]), 2550 and 2130. Also, the values for the z-score in experiment [9] (setting [16]), in [9] (setting [17]) and in [7] were -0.408 (inactive), 0.487 and -1.07 (inactive), respectively. In addition, the log fold change Tl+ flux in the experiment with F380Y was -0.00405 (inactive); in the experiment on F380Y/beta1, 0.0394 (inactive); with F380Y/beta2Delta, 0.0245 (inactive); in the experiment with F380Y/beta4, 0.0173 (inactive); in [8], -0.00699 (inactive); in the experiment on R275C it was 0.0218 (inactive). For the same compound, the log fold change Tl+ flux was 0.000317 (inactive) with R275C/beta1, 0.0028 (inactive) in the experiment with R275C/beta2Delta, -0.0029 (inactive) in the experiment on R275C/beta4 and -0.136 (active) with R275C/Slo1WT/beta2.

For the compound `CCC(C)(C)N=C(NC#N)Nc1cccnc1`, in experiment [1], the parasite load remaining is 49.6% (inactive). Besides, the viability in experiment [1] amounted to 69.3%. The fluorescence ratio in experiment [2] was 0.95 (inactive); in experiment [5] it was 0.92 (inactive). For the same compound, the inhibition in experiment [3] was -2.84% (inactive); in experiment [4], -3.54% (inactive). The z-score is -0.415 (inactive) in experiment [10] and 0.04 (inactive) in [7]. Besides, in [11], the mean signal is 201 (inactive). In addition, the fold change in [6] (setting [12]) was 0.909 (inactive); in [6] (setting [13]), 1.24. Also, the cell count in experiment [6] (setting [14]) came out at 9920; in experiment [6] (setting [15]), 10900. Besides, the log fold change Tl+ flux in the experiment with F380Y is 0.00312 (inactive); with F380Y/beta1, 0.00744 (inactive); in the experiment with F380Y/beta2Delta, 0.00568 (inactive); with F380Y/beta4, 0.0162 (inactive); in experiment [8] it was 0.00265 (inactive); in the experiment on R275C it was -0.0443 (inactive). The log fold change Tl+ flux with R275C/beta1 was -0.0211 (inactive); in the experiment with R275C/beta2Delta, -0.00288 (inactive); in the experiment on R275C/beta4, 0.0126 (inactive); in the experiment with R275C/Slo1WT/beta2, -0.00574 (inactive).

On to `Nc1ncnc2c1ncn2[C@@H]1O[C@H](CO)C[C@@H]1O`, for which the parasite load remaining in [1] was 137% (inactive). In [1], the viability was 93.2%. The fluorescence ratio in [2] is 0.96 (inactive); in experiment [5], 0.87 (inactive). Further, the inhibition in experiment [3] was -2.77% (inactive); in experiment [4], 2.21% (inactive). The z-score in experiment [10] was -0.398 (inactive). Besides, the mean signal in [11] is 230 (inactive). Besides, the log fold change Tl+ flux with F380Y was 0.0402 (inactive); in the experiment with F380Y/beta1 it was 0.0107 (inactive); in the experiment on F380Y/beta2Delta, -0.0103 (inactive); in the experiment on F380Y/beta4 it was 0.0334 (inactive); in experiment [8], 0.00963 (inactive); with R275C, -0.0453 (inactive). For the same compound, the log fold change Tl+ flux is -0.0213 (inactive) in the experiment on R275C/beta1, 0.0189 (inactive) in the experiment on R275C/beta2Delta, -0.00206 (inactive) in the experiment with R275C/beta4 and 0.0268 (inactive) with R275C/Slo1WT/beta2.

Turning to `C=C1/C(=C\C=C2/CCC[C@]3(C)[C@@H]([C@H](C)CCCC(C)(C)O)CC[C@@H]23)C[C@@H](O)C[C@@H]1O`, the parasite load remaining in experiment [1] was 39.1% (inactive) and 53.6% (inactive). The viability in experiment [1] was 72.4% and 142%. The results for the fluorescence ratio in [2] and in experiment [5] were 0.98 (inactive) and 0.91 (inactive), respectively. The inhibition in experiment [3] was 3.56% (inactive); in experiment [4] it was 2.21% (inactive). Also, the fold change is 1.03 (inactive) and 0.94 (inactive) in [6] (setting [12]); 1.63 and 1.45 in experiment [6] (setting [13]). Besides, the cell count in [6] (setting [14]) was 5100 and 8330; in experiment [6] (setting [15]) it was 4940 and 8850. Moreover, the z-score in experiment [9] (setting [16]) is -0.162 (inactive); in [9] (setting [17]), -0.598; in [7], -0.805 (inactive). Besides, the log fold change Tl+ flux in the experiment with F380Y was 0.103 (inactive); with F380Y/beta1, 0.0867 (inactive); in the experiment on F380Y/beta2Delta it was 0.0281 (inactive); in the experiment with F380Y/beta4, 0.0801 (inactive); in experiment [8], 0.0668 (inactive); in the experiment with R275C, -0.0123 (inactive). The log fold change Tl+ flux with R275C/beta1 is 0.0898 (active); with R275C/beta2Delta, 0.0428 (inactive); with R275C/beta4 it was 0.0602 (inactive); in the experiment with R275C/Slo1WT/beta2, -0.0015 (inactive).

Turning to `CCC[C@@H]1C[C@@H](C(=O)N[C@H]([C@@H](C)O)[C@H]2O[C@H](SC)[C@H](O)[C@@H](O)C2O)N(C)C1` (stereo not given in full), the parasite load remaining in experiment [1] was 97.8% (inactive). Besides, in experiment [1], the viability is 91%. For the same compound, the fluorescence ratio in [2] is 0.98 (inactive); in experiment [5], 1.03 (inactive). The inhibition in experiment [3] is -5% (inactive); in experiment [4] it was -3.53% (inactive). Also, the mean signal in experiment [11] is 237 (inactive). For the same compound, the log fold change Tl+ flux in the experiment with F380Y is 0.0293 (inactive); in the experiment with F380Y/beta1, -0.0324 (inactive); in the experiment on F380Y/beta2Delta it was 0.0245 (inactive); in the experiment on F380Y/beta4 it was 0.0251 (inactive); in [8] it was 0.0541 (inactive); with R275C, -0.0022 (inactive). Besides, the log fold change Tl+ flux in the experiment with R275C/beta1 is -0.0579 (inactive); with R275C/beta2Delta, -0.0468 (inactive); with R275C/beta4, -0.0617 (inactive); in the experiment on R275C/Slo1WT/beta2, -0.0428 (inactive).
